# Laboratory results published in PubChem BioAssay.
# Unmarked numbers belong to inactive results. Activity calls are given as the source filed them.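 Rule for the calls: active = compounds that lower survival of HCT116 colon cancer cells in the luminescence readout, no numeric limit stated; inactive = the rest.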
# Experiment: HCT116 colon cancer cell growth inhibition, primary screen, CellTiter-Glo luminescence, NPC library (AID 1117342)
# Details: at 20 µM (top of the series)
row,Compound,inhibition of viability
1,CCCCN(CCCC)CCC(O)c1cc2c(Cl)cc(Cl)cc2c2cc(C(F)(F)F)ccc12 (stereo not drawn),105% (active)
2,CCC(=O)O[C@]1(C(=O)SCF)[C@H](C)C[C@H]2[C@@H]3C[C@H](F)C4=CC(=O)C=C[C@]4(C)[C@@]3(F)[C@@H](O)C[C@@]21C,6.27%
3,CC1(C)O[C@@H]2C[C@H]3[C@@H]4C[C@H](F)C5=CC(=O)C=C[C@]5(C)[C@@]4(F)[C@@H](O)C[C@]3(C)[C@]2(C(=O)CO)O1,19.8%
4,NC(N)=NC(=O)Cc1c(Cl)cccc1Cl,68.9% (active)
5,Cc1cn[nH]c1,0.47%
6,NS(=O)(=O)c1cc2c(cc1Cl)NC(C1CC3C=CC1C3)NS2(=O)=O (stereo not drawn),-8.27%
7,CC(=O)O[C@H]1C[C@@H]2CC[C@@H]3[C@H](CC[C@@]4(C)[C@H]3C[C@H]([N+]3(C)CCCCC3)[C@@H]4OC(C)=O)[C@@]2(C)C[C@@H]1N1CCCCC1,3.2%
8,CCCCNc1c(C(=O)OCC)c(C)nc2c1cnn2CC,94.4% (active)
9,C#C[C@]1(O)CC[C@H]2[C@@H]3[C@H](C)CC4=C(CCC(=O)C4)[C@H]3CC[C@@]21C,-14.3%
10,NCCS(=O)(=O)O,-12.3%
11,C#C[C@]1(O)CC[C@H]2[C@@H]3CCc4cc(O)ccc4[C@H]3CC[C@@]21C,70.3% (active)
12,C#C[C@]1(O)CC[C@H]2[C@@H]3CCc4cc(OC)ccc4[C@H]3CC[C@@]21C,45%
13,O=C(O)CSCC(=O)NC1CCSC1=O (stereo not drawn),9%
14,COc1ncnc(NS(=O)(=O)c2ccc(N)cc2)c1OC,-1.93%
15,COc1cc2c(N3CCN(C(=O)Nc4ccc(OC(C)C)cc4)CC3)ncnc2cc1OCCCN1CCCCC1,93.9% (active)
16,Cc1cc2c(C(C)C)c(O)c(O)c(C=O)c2c(O)c1-c1c(C)cc2c(C(C)C)c(O)c(O)c(C=O)c2c1O,91.7% (active)
17,Oc1ccc(OCc2ccccc2)cc1,-6.37%
18,C[n+]1c2cc(N)ccc2cc2ccc(N)cc21 (tested in a mixture with another compound),83.8% (active)
19,CCOC(=O)O[C@]1(C(=O)OCCl)CC[C@H]2[C@@H]3CCC4=CC(=O)C=C[C@]4(C)[C@H]3[C@@H](O)C[C@@]21C,3.1%

row,Compound,inhibition of viability
1,Cc1nc(-c2ccc(OCC(C)C)c(C#N)c2)sc1C(=O)O,25.4%
2,COc1cc(C(=O)OCCCN2CCCN(CCCOC(=O)c3cc(OC)c(OC)c(OC)c3)CC2)cc(OC)c1OC,77.6% (active)
3,Cc1cnc(C(=O)O)c[n+]1[O-],3%
4,COC(=O)[C@H]1[C@H]2C[C@@H]3c4[nH]c5cc(OC)ccc5c4CCN3C[C@H]2C[C@@H](OC(=O)c2cc(OC)c(OC)c(OC)c2)[C@@H]1OC,40.1%
5,CO[C@@H]1[C@@H](OC(N)=O)[C@@H](O)[C@H](Oc2ccc3c(O)c(NC(=O)c4ccc(O)c(CC=C(C)C)c4)c(=O)oc3c2C)OC1(C)C,-1.6%
6,COCCCOc1cc(C[C@@H](C[C@H](N)[C@@H](O)C[C@H](C(=O)NCC(C)(C)C(N)=O)C(C)C)C(C)C)ccc1OC,19.7%
7,CN1CCN2c3ccccc3Cc3ccccc3C2C1 (stereo not drawn),20.5%
8,C[C@@H]1CN(c2c(F)c(N)c3c(=O)c(C(=O)O)cn(C4CC4)c3c2F)C[C@H](C)N1,23.4%
9,O=NN(CCCl)C(=O)NC1CCCCC1,-0.2%
10,CNC[C@H](O)[C@@H](O)[C@H](O)[C@H](O)CO,4.6%
11,CCC(C)n1ncn(-c2ccc(N3CCN(c4ccc(OC[C@H]5CO[C@](Cn6cncn6)(c6ccc(Cl)cc6Cl)O5)cc4)CC3)cc2)c1=O (stereo partly drawn),75.3% (active)
12,O=P(O)(O)C(O)(Cc1cccnc1)P(=O)(O)O,5.33%
13,CN(C)c1ccc2nc3ccc(=[N+](C)C)cc-3sc2c1,97.8% (active)
14,CC1=C(C)C(=O)C(C(CCCCCC(=O)O)c2ccccc2)=C(C)C1=O (stereo not drawn),-4.2%
15,C#CCN[C@@H]1CCc2ccccc21,-2%
16,CCCCCN(C)CCC(O)(P(=O)(O)O)P(=O)(O)O,9%
17,Cc1c[nH]c2ccccc12,10.3%
18,CC(C)(C)NC(=O)[C@H]1CC[C@H]2[C@@H]3CC[C@H]4NC(=O)C=C[C@]4(C)[C@H]3CC[C@]12C,5.67%
19,O=C(O)CN1C(=O)c2cccc3cccc(c23)C1=O,-17.1%
